Consider 133 sequences from PubChem BioAssay AID1159506 (National Center for Advancing Translational Sciences (NCATS), 2015).

In all, about 59,000 sequences were measured (the read-out: median about -0.00055, lowest 2% from about -2 on). Many of the other results were omitted from the sample, so the lowest values are more common in it than they were.

The assay in a line: Identification of proteins required for the processing of the EWS-FLI1 nascent transcript.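 Further: robust z of luciferase light less the median z of siRNAs with the same seed.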 Conditions: TC32 Ewing sarcoma NR0B1-luc vs CMV-luc (EWS-FLI1 target promoter against control promoter), 48 h; screened at 20 nM (by protocol). The method in brief:
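Genome-wide siRNA screen (Ambion v4.1, three siRNAs per gene, 20 nM final, RNAiMax) in Ewing sarcoma TC32 cells carrying NR0B1-promoter or CMV-promoter luciferase; OneGlo luciferase read 48 h post-transfection. Data normalized, z-score-MAD transformed and seed-adjusted.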
UAUAGAACAAGGUAAAUCC against MTF2 displayed a seed-corrected z-score of 0.208.
Next, AAUGGGUCUACCUUGUUGG against PSMC5: -1.78.
As for AAUGGUCUUGUGAAUGGUC against LSM12, the figure is -2.08.
Next, UUCAAUCAGAUCGAAGAGC against CLK2: 0.0394; UUCACUGAUCUGAAAGUUG against NAA10: 0.839.
Take AAAGCGAGCACUGCGGAUC against CCDC102A: the seed-corrected z-score was -0.304.
As for UAUGCUUUUAGACGAUUGG against ASB14, the figure is -0.444; as for UCAUUUUGAAUUGAAGAUG against FAM76A, 0.228; as for UCUGGAACUAUUUACUCGG against NEMP1, -14.8.
Next, UGAGCUCUGAGAAUUGAGG against POM121: 0.483.
Next, UGAGGUACAGUGAACAAGG against TMEM110: -0.57; UGCUUGAGCAGAAUGACCG against DIO2: -2.14; UCAACCUUUACUGAAGGCC against ARNTL: -0.133.
“UUGCAGAGCAUGUGAGUCC against KRTAP13-3” gave a seed-corrected z-score of -0.281.
As for UUCUUGAUGAUCUUUAGCU against LONP1, the figure is 0.0484.
Sequence UUGUCUUUUACUUCCAUCC against CLEC7A had a seed-corrected z-score of -1.06.
Next, UUUGGGUCGUUGUACAUCU against AGBL4: -2.02; UUGCCGUAGACAGCAUGGG against GPR173: -0.733; AAUGAAUCAAAUGUAACGG against PNPT1: -0.376.
As for AACUGAUUAAAAUCAGAGG against PIGG, the figure is 0.269; as for UUAAGAUUGACCUUUCUCC against KIAA1755, -0.0251; as for UACUUUCGCCUCCUCAUCC against CCDC89, 1.17.
Next, UCAGUUUGCAAUUAGGCAG against LOC113230: 0.933; UUCAUGUCGAUAACUGUGG against KCNJ15: -0.324; UUCACAACAGGGUGGAGCC against FAM110A: -0.481.
As to ACUGGAGAUAGUGCUGUUG against SUN2, the seed-corrected z-score is -4.61.
As for UCUACCAACAGCAAGAUAC against PLEKHG4B, the figure is -0.565; as for AUAUCGAACAGUUUGGUAC against CTDNEP1, 0.928.
Next, UUGGAUUGGCGCUAUGUUC against ANKRD20A18P: -0.888.
Next, UUGGUGGUGAACAUAGGGA against TAL1: -0.201; UUUCUCAACUGCAUGAAAG against LINC00264: -0.13; AUAGGUGCAAGGCUUGUGC against C1orf56: -2.01.
In the case of AUUCUUAAACGUGAUUUCC against NICN1, the seed-corrected z-score is 0.117.
The sequence ACAAUAAUUAAGACAUUGC against OR4K1 displayed a seed-corrected z-score of 0.433.
As for AUCUUUAACCCGAAAGGUC against STRC, the figure is -3.57; as for UGCUUGUCUCGGUUAAUGC against NCF2, -0.104; as for AAUACAAUGAGGAUGUUGC against MCHR2, -0.242.
Next, UUUGACGAAAUGGGAAUCC against OMD: -0.258.
The sequence UUAGUUCGUUCCUCUGUGC against PSMC5 showed a seed-corrected z-score of 1.1.
As for GUCUCUGGUACCUGUGUGC against LOC440300, the figure is -0.25.
Next, UUGAGGGCAGAAGUACACU against FAM231D: -0.76; UUUGGUGACUGGACCGUUC against TRIM24: -0.553; UUGAUUCGCAACCAUAGCC against BTBD7: -2.52.
Next, UAUACUUCCCAAGAAGUCC against FAM217B: 0.596; UAUUGUAAGAGUACACGUC against IGSF5: -0.00495; AAAGUUGCUACAGCUGUCA against SH3BP5: -2.12.
UCCUCGAAAAUCUCAAAGC against MYO1B registered a seed-corrected z-score of -0.441.
Next, UGUUAGGUAAGGCUAGGUC against UTS2B: 0.63; AUAGUUUAUAAGUCCUAUC against CGRRF1: 0.53; UGCUUUCUCAGGGCAGCUC against ZFP42: -0.0418.
On to UCAGUUUGUAGUCAGAGCC against AP3S2, for which the seed-corrected z-score came out at 0.309.
As for UAACAUCGCACCAGUAAUC against L3MBTL4, the figure is -0.0952.
Next, CAGCCAUCUAGGAUGAGCC against RPL10P8: -0.668.
Consider AUCUAUUAUGGUUUCGAUC against BAZ1B, for which the seed-corrected z-score is -0.12.
Next, UCUAGAUCAUGAAUGCUCC against ZNF25: 1.08; AUAGCAGUCAACAUCGUAG against TMED3: -2.8; UGACUGUCUUGCGUAUUUC against TTC21A: 0.856.
UUCAGCAUCACGAACAUCC against SRSF10 had a seed-corrected z-score of -1.61.
Next, UUUCGUAUAGAGCUUCUCC against DNAJC5B: -0.0232; UCAGGUGCUCCAAGUACUG against TMEM201: -2.21; AACCGCUCCAUUUUUGCUC against POM121L12: 0.212.
As for UCUAAUUCCAGGUAAAUUU against GOLT1B, the figure is 0.519; as for UAAGUUUAUAGUUGGGAAC against RPS25P6, -0.0501; as for UUUUGGUCACUUCAAAUUC against MYDGF, -2.17.
In turn, AAAGGGACGCUCAACCACC against HIST1H4K showed a seed-corrected z-score of -1.31.
Take UGAUUGGAAAGCUUGUUCU against ME3: the seed-corrected z-score is 0.0737.
As for UAAAAUGUCUGACUCCUUG against CDKN1A, the figure is -0.147; as for UAACUCGAAAGUGAACUUC against MYOZ3, 0.0654.
As for UUUUCGAUCAUCACCACAC against YWHAQ, the figure is -0.216; as for UUUUGUCCCGGAACAUGCG against BCR, -0.22; as for ACAGCUAUAAAGGUGAUCC against MTMR1, -2.56.
Next, UUCCAUAUUUAUUAGAGCC against PURG: 1.54; UUUAUUACAAUCCAAAAGU against HCST: 0.824; UAGCUUCAAUACUUCAUCC against LRRC27: -0.986.
In the case of UGUGGACAAGGUCUAGGGC against LOC401317, the seed-corrected z-score was -2.18.
As for UCUUGAACCGGAUCGAUGC against TTLL9, the figure is -0.369.
As for AACUAAACCAGCUCGCUUC against LRRC8C, the figure is 2.39; as for UUAGUUCCAUUUCCUACUC against TEX38, -0.404.
Next, AGUGGAAACAGGAUGGAUG against GAL3ST4: -0.271; AAUGUUGACACGUCUCCUG against TOB1: 0.235.
As to AACCAGUUAGAUUAUACGC against ATRNL1, the seed-corrected z-score is -0.225.
Next, AAACACGUAGGGCACAUUC against SNU13: -5.96; UCGCUGAUUAGCUUUCUCC against CUX2: 0.0999.
Next, UGCGAAUCUGCUAGGAUGC against GLTSCR1L: 0.0332.
As for AAUGGAAAUAUUCUCGACC against CNRIP1, the figure is -0.303.
Sequence UUUUAUUCGAAAUUCUGCA against ITGB1BP1 displayed a seed-corrected z-score of 0.195.
Next, UUAUGGAAUGUCGUUUUCC against FAM228A: 0.0891.
Next, AGCAUUACAACUAAAAUCC against ZSCAN10: -3.27; AAUGCGAUUAUUGUCUGUC against CCT3: 0.0264.
Next, UCUCGAACCUGGAGAAUGC against FAM109B: 0.134.
The sequence UACUCUGUUAGGAAGACCG against TECR gave a seed-corrected z-score of 0.271.
Next, UUCCCGUGAACCGUUGAUC against PNLIPRP3: 0.389; UUCCUUCCAGCUGUAGGCC against CHRM1: -2.17; UCUCGGAUCAUGAUGUUGU against PIK3CD: 0.452.
As to UGCAGUACUGAAGAUAACG against EOGT, the seed-corrected z-score is -1.09.
In turn, UGCAGGUUCAGCUUGUCUG against LGALS2 showed a seed-corrected z-score of -2.58.
As for UUUGGGAUCAAAUCGGUGG against NAPSA, the figure is 0.0625.
As for UUUCUGUAGGCUUUUCUGG against DPCR1, the figure is -0.53; as for AAGCGGUUAACGAAAAGGC against SLC2A1, 1.37.
As for UGUCGUUUUUGUAUCCUUG against CAGE1, the figure is -1.32; as for UUCAAAAACCACGAUGUUG against CLDN8, 0.491; as for UCAGCAUCUUCCAUGAUAG against B3GNT4, -0.437.
Consider UUAUGCUUAGGUAACUUGC against AADACL3, for which the seed-corrected z-score was -3.87.
Next, AUCAAUGACAUAAUCGCUG against SHANK3: -0.601.
Sequence AAACUCAAAAUCCCGUUGC against ZC3H10 gave a seed-corrected z-score of 0.108.
The sequence UCAUCCUCCAGGAUCAUGG against ZSCAN2 registered a seed-corrected z-score of -0.868.
Next, ACAGUUGCCCUUGUCCUGG against LOC440292: -3.34.
UUUCGGUUUCCACUUUUCC against NIPAL3: the seed-corrected z-score was 0.547.
In turn, ACAGCUAUUAAGAAGAAGU against PTGER3 displayed a seed-corrected z-score of -0.312.
As for AUCGAUUCCAUUUCAAGGC against SERHL, the figure is 0.0431.
With UUUGAUAUGAUGUUCCACC against DDX50, the seed-corrected z-score is -0.378.
Next, AUAGCUGUGAGACAUCAGG against PRCD: -2.08.
As for UUGCGCUCUAGUUCCAGGC against PRPH, the figure is -0.44; as for UAGUCGAACACCAAGAGGG against CDH3, -0.271.
As for AAUGUAUCUAAGCAACUUC against DDIAS, the figure is -0.473; as for UAAGUCGAACCUUAUCUCC against AIM2, -0.16; as for UCAGGGUUAGAGGUAGUGG against SMCR8, 0.401.
In turn, UACAAUUACAUCAUCGUCC against GLT8D2 had a seed-corrected z-score of -0.139.
Next, UGAAGUCGUAGAUCUCACG against PTDSS2: -2.62.
Sequence ACAUCCUUAAGAAAUAUGG against PLEKHA2 yielded a seed-corrected z-score of -0.563.
Take UCAUGGGACGGCAUAACUG against SPDYE3: the seed-corrected z-score came out at -0.601.
As for UUAGCGGACGGAGGAAUUG against IDH3G, the figure is 0.0869.
UUCUUUAAGUCAAAGUUUC against FEZF2 had a seed-corrected z-score of -1.32.
Consider UUAACUGCACCAUCAGUGU against S100A8, for which the seed-corrected z-score is -3.04.
GAUGUAGAAGCCAUAGUUC against NIPAL4 returned a seed-corrected z-score of 0.499.
Next, AAUGUCACAAAAGUUCCGU against PGLYRP3: -0.707; UCUUUAUCAAAUCUGAGUG against FANCC: 0.127.
As for UUUGUGAUCUUGGUGAGGU against SHBG, the figure is -0.0288.
As for UGCUUUGCAAUGAUCUCUC against HNRNPM, the figure is -2.32.
As for UUAGCAACCACGGACACUG against ACR, the seed-corrected z-score is 0.604.
Sequence UCAGCUGCACUUUCAGUAG against GOLGA8J showed a seed-corrected z-score of -1.61.
Sequence UUCGGUAAGACAUCAGUGG against STAG2 yielded a seed-corrected z-score of 0.75.
As for UAUGAGGUAAAGUGGGAAG against LCE2A, the figure is -2.17.
